Source: PubChem BioAssay (NCI)
Compounds without any hit were thinned out: in the full panel of roughly 83,000, 20% have a hit.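 Compound tested at a single concentration for 48 hours in 96-well plates; a percent growth value below 10 was scored as active.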 Unmarked numbers belong to inactive results. The source made the active and inactive calls.

Each compound was assayed on CAKI-1 renal (assay: NCI-60 one-dose screen, 48 h (100 = growth as untreated, 0 = no growth, -100 = all killed)). Details: 10 µM unless noted.

SMILES | growth
Brc1ccc(-c2n(Cc3ccc4ccccc4c3)c(-c3ccccc3)c(-c3ccccc3)[n+]2Cc2ccc3ccccc3c2)cc1 | -97% (active)
O=C1CCCc2cc(OCC(=O)N3CCCCC3)ccc2N1 | 96.7%
COc1cc2c3c(n(CCCN4CCC[C@@H]4CO)c(=O)c2cc1OC)-c1cc2c(cc1C3=O)OCO2 | -94.6% (active)
CC(=O)c1c(N)c(C#N)cn1-c1ccc(Cl)cc1Cl | 97.1%
Cc1ccc(C2CC(c3ccc(S(=O)(=O)NCCNc4nc(Nc5ccc(F)cc5)nc(N(C)C)n4)cc3)=Nc3c(N)nc(N)nc3N2)cc1 (stereo not drawn) | 76.9%
Cc1ccc(C(=O)C(c2c[nH]c3ccccc23)c2c[nH]c3ccccc23)cc1 | 18.7%
COc1cc(-c2nc3ccc(C)cc3[nH]2)ccc1OCc1nnc(-c2ccc(Br)cc2)o1 | 44.6%
Nc1nnc(-c2c[nH]c3ccc(Br)cc23)c(-c2c[nH]c3ncc(Br)cc23)n1 | 21%
Cc1ccc(-c2nc(C#N)c(S(=O)(=O)N3CCN(S(=O)(=O)c4ccc(Cl)cc4)CC3)o2)cc1 | 94.1%
CCOC(=O)C1=C(N)N(c2ccccc2)C2=C(C(=O)CC(C)(C)C2)C1c1ccccc1Cl (stereo not drawn) | 46.7%
Cc1ccc(C(=O)NN2C(=O)/C(=C/C=C/c3ccc([N+](=O)[O-])o3)SC2=S)cc1 | -100% (active)
CCCS(=O)(=O)N1CCCC(C(=O)Nc2nc3ccc(NC(=O)c4ccc(F)c(OC)c4F)cc3s2)C1 (stereo not drawn) | 43.2%
O=C1CC(Sc2n[nH]c(-c3ccncc3)n2)C(=O)N1c1ccc(Br)cc1 (stereo not drawn) | 99.9%
